We go through 16 molecules from PubChem BioAssay AID1233 (SRMLSC, 2008).

The target in this experiment is HMG-CoA reductase [Enterococcus faecalis] (UniProt Q9FD70). Briefly: inhibitors of E. faecalis class II HMGR, confirmation, biochemical, Enterococcus faecalis (AID 1233). Conditions: purified E. faecalis HMGR, NADPH absorbance 340 nm kinetics; series mostly up to 100 µM.

Structures are written as SMILES. Measured potencies and affinities stand elsewhere. Activity calls are given as the source filed them.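 How the source made its calls: active means a dose-response curve fit returns a half-maximal inhibitory concentration, extrapolated values included; inactive means the fit returns no such concentration.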 Residues, ends and D or L forms follow the SMILES beside them.

For the molecule `O=C(O)[C@@H]1C[C@H]1[C@@H](NP(=O)(c1ccccc1)c1ccccc1)c1ccccc1`, the call was inactive.
As for `CCc1ccc(NC(=O)C(C)OC(=O)c2c(C)nn(Cc3ccccc3)c2Cl)cc1` (stereo unspecified), the call was inactive.
On to `CC(C)C[C@H](NC(=O)[C@@H]1CCCN1C(=O)[C@@H](N)Cc1ccc(O)cc1)C(=O)NCC(N)=O` (H-YPLG-NH2), for which the molecule was classed as inactive.
With `O=[N+]([O-])/C(Cl)=C1\NCCN1Cc1ccc(Cl)nc1`, the molecule was called inactive.
Consider `COc1ccc(NC(=O)c2c(C)nn(Cc3ccccc3Cl)c2Cl)cc1Cl`, for which the call was inactive.
Regarding `CC(C)Oc1cccc(NC(=O)c2cccn(Cc3ccc4c(c3)OC(F)(F)O4)c2=O)c1`, the molecule was classed as inactive.
As for `OC(Cn1c2ccccc2c2ccccc21)C[n+]1cccc2ccccc21` (stereo unspecified), the outcome was inactive.
For `Cc1c(P(=S)(c2ccccc2)c2ccccc2)[n+]2ccccc2n1C` the value was “inactive”.
Take `CCN(CCNc1ccc([N+](=O)[O-])c2cccnc12)S(=O)(=O)c1ccccc1`: the molecule was called inactive.
Turning to `CCN1CCN(C(=O)Cc2ccccc2OC)CC1`, the molecule was classed as inactive.
For `CCCCC(CC)CNCC(O)c1ccccc1` (stereo unspecified), the molecule was called inactive.
Under `COc1ccc(C[C@@H]2c3cc(O)c(OC)cc3CCN2C)cc1O` stands “inactive”; under `CCCn1cc(C(=O)O)cn1`, “inactive”.
In the case of `COc1ccc(C(=O)C2CCCN(Cc3cnc(C)s3)C2)c(OC)c1` (stereo unspecified), the outcome was inactive.
On to `CC1(C)C(C(=O)NCc2ccco2)C1(C)C`, for which the call was inactive.
`COc1ccc(CCn2c(O)c(C=NCCCn3ccnc3)c(=O)[nH]c2=O)cc1OC`: the molecule was called inactive.
